# Most compounds without a hit are left out; they make up all but 7.3% or so of the library.
# 3T3 cytotox = kills NIH 3T3 cells; hit rate 4.3% among 94,000; Potency, µM (highest dose often 96.7 µM), without a hit: top-dose activity change, negative = cytotoxicity, most hits filed as inhibitors; NIH 3T3 viability, CellTiter-Glo ATP luminescence, 48-72 h; further: potency means the concentration at half of the fitted maximal effect; nearly all actives have a fitted effect of over 55% in size
#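 Viability of NIH 3T3 cells after 48 or 72 hr compound treatment at 37 °C was assessed by CellTiter-Glo, with luminescence imaged following a 10 min room-temperature step.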
# SNCA expr inhib = reduces expression of the alpha-synuclein gene; HEK-293 SNCA-luciferase knock-in, luminescence, 24 h; Potency, µM (series often up to 57.2 µM), for the others: top-dose activity change, negative = inhibition, actives largely listed as inhibitors; hit rate 0.17% among 140,000; AID 1671194;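 further: potency means the concentration at half of the fitted maximal effect; plate controls were DMSO cells for no effect and cell-free wells for full effect; nearly all actives have a fitted effect of over 45% in size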
# FLuc inh = inhibitors of firefly (Photinus pyralis) luciferase; P08659; purified P. pyralis luciferase, luminescence, biochemical; Potency, µM (doses to about 115 µM), most hits filed as inhibitors; hit rate 2.5% among 76,000; further: potency means the concentration at half of the fitted maximal effect; nearly all actives have a fitted effect of over 65% in size
# Target sequence (P08659 whole entry, looked up): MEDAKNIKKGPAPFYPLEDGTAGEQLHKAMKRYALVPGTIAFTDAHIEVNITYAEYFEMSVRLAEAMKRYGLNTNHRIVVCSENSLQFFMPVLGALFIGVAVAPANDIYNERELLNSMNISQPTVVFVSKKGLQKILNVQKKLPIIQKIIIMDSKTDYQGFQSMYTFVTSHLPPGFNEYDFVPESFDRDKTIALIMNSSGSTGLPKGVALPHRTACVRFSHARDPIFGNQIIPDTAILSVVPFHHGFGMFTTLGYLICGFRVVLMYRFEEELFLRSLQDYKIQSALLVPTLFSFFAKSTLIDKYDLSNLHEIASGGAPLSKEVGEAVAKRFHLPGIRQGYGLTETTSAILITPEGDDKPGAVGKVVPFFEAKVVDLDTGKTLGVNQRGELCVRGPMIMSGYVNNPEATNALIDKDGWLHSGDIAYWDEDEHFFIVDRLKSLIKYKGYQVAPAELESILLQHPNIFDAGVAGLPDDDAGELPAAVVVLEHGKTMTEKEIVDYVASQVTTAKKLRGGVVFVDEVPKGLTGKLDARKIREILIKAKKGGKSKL
#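 Luminescence read by CCD imaging after purified firefly luciferase (10nM final) was added to substrate buffer holding 10uM D-luciferin and 10uM ATP, pH 7.5, pre-dosed with compound.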
# HEK cytotox = HEK 293 cell cytotoxicity. HEK 293 viability, ATP luminescence (CellTiter-Glo), 48-72 h. Potency, µM (highest dose often 115 µM), for the others: at the top dose activity change, negative = cytotoxicity, usual class: inhibitors. hit rate 6.6% among 94,000. AID 1345083; further: potency means the concentration at half of the fitted maximal effect; nearly all actives have a fitted effect of over 60% in size
#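 Viability of HEK 293 cells, plated at 250 cells/well, was judged by cellular ATP after compound treatment for 48 or 72 hr. Luminescence was imaged 10 min after CellTiter-Glo addition at room temperature.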
# HEK293 viab = reduces viability of HEK-293 SNCA reporter cells; HEK-293-SNCA-luc viability, GF-AFC fluorescence, 24 h; hit rate 0.12% among 150,000; Potency, µM (titrated, usually from 57.1 µM), for inactives: top-dose activity change, negative = cytotoxicity, most hits filed as cytotoxic; AID 1671193;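 further: potency means the concentration at half of the fitted maximal effect; 0% = DMSO-treated cells and -100% = medium-only wells without cells; nearly all actives have a fitted effect of over 30% in size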
#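 HEK-293-SNCA-luc cells (1500/well) plated 24 h, then exposed 24 h to a dilution series; GF-AFC added 30 min at 37C, fluorescence 405/540 nm; normalised to medium-only and DMSO wells, Hill fit.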
# IP6K1 inhibitor = blocks human inositol hexakisphosphate kinase 1; IP6K1 kinase, ADP-Glo luminescence, 2 h; stronger effect = lower value; activity change, % (series mostly up to about 58 µM); hit rate 0.81% among 140,000; in the data active means activity change below about -25%
#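 ADP-Glo luminescence measures ADP made by human IP6K1 during a 2 h RT reaction with ATP/IP6 (mix at 1.3 mM/130 uM); top library doses 57.5 and 19.1 uM final.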
# IP6K1 conf = confirmation of human IP6K1 inhibitors; shares compounds with IP6K1 inhibitor; recombinant IP6K1 kinase, ADP-Glo luminescence, 2 h; Potency, µM (series often up to 49 µM), for inactives: top-dose activity change, negative = inhibition, actives largely listed as inhibitors; hit rate 13% among 1,200; AID 1645852; further: potency means the concentration at half of the fitted maximal effect; nearly all actives have a fitted effect of over 65% in size
# Numbers without * were called inactive; i = inactive; u = inconclusive; x = not tested or not shown; [ ] = dose if it differs, or a comment. Unless noted, the call rests on the fitted dose curve; in most records, active means well fitted curve in the direction sought with a large enough effect; inconclusive means small, poorly fitted or top-dose-only effect, or another doubt; inactive means no such curve, though single readings can be large; an effect the other way counts as inactive or inconclusive. Unless noted, on the % scale 0 is the no-effect control and ±100 the full control effect.
SMILES,3T3 cytotox,SNCA expr inhib,FLuc inh,HEK cytotox,HEK293 viab,IP6K1 inhibitor,IP6K1 conf
O=C(c1ccccc1)N1CC[C@H](c2nc3ccc(F)cc3[nH]2)C1,-26.3%[138 µM],3.2%[87.6 µM],i,u,4.3%[87.6 µM],-11.7,x
CC(C)c1ccc(OCc2cc(=O)n3c(-c4ccccc4)csc3n2)cc1,x,31.8%,x,x,-14.0%,-30.7*,-7.3%
CN1C(=O)[C@@H]2C[C@@H](CN2Cc2ccccc2F)Oc2ccccc21,-8.8%[138 µM],4.3%[87.6 µM],i,-10.0%[172 µM],-6.8%[87.6 µM],4.3,x
Cc1ccc(-n2[nH]c(C)c(N=Nc3cccc(-c4cccc(C(=O)O)c4)c3O)c2=O)cc1C,x,-0.8%,x,x,-18.2%,-91.3*,u
O=C(Cc1c[nH]c2ncc(-c3cccc(Cl)c3)cc12)NCc1cccnc1,u,0.9%[87.6 µM],u,79.4µM*,-13.8%[87.6 µM],-27.3*,u
CCCCn1c(=O)c(C(=O)NCCc2ccc(F)cc2)nc2cccnc21,u,-29.6%,x,u,1.3%,-26.5*,-10.3%
COc1ccccc1-c1ccc(C(=O)N2CCCC[C@H](N(C)C)C2)cc1,u,-7.8%,i,u,u,-31.1*,21.0%
COc1cccc(-c2cnc3[nH]cc(CC(=O)NCc4cccnc4)c3c2)c1,u,3.6%[87.6 µM],i,u,-0.2%[87.6 µM],-27.2*,u
O=C(c1cccc2[nH]ccc12)N1CCC2(CC1)N=C(c1ccc(Cl)cc1)NO2,u,19.1%,i,u,-10.6%,-1.7,x
COCCN1C(=O)CCC2(C(=O)NCCCc3ccccc3)CCCC=C12 (centres undefined),1.4%,-17.1%,i,-1.2%,-14.5%,9.4,x
COc1ccccc1Nc1ccnc(N2CCCC2C(=O)NCc2ccc(F)cc2)n1 (centres undefined),-19.6%,-6.2%,x,u,-17.6%,15.1,x
CN(C)Cc1nnc(C2CC(NC(=O)c3ccnnc3)C2)n1C (centres undefined),-0.6%,-3.0%,i,-6.7%,-3.3%,12.7,x
COc1ccc(-c2nc3cc(C(=O)NCc4ccccc4F)ccc3o2)cn1,-9.6%,-3.4%,x,-11.8%,-1.9%,9.2,x
Cc1cn2nnc(C(=O)NCC(C)c3ccccc3)c2c(=O)[nH]1 (centres undefined),u,20.9%,i,3.4%,11.3%,14.1,x
CN(c1cc(=O)c2ccnc(Nc3ccc(F)c(Cl)c3)c2o1)C1CCOCC1,u,-0.2%[87.6 µM],i,u,-7.3%[87.6 µM],-25.1*,20.2%
CCn1c(CO)nnc1C1CC(NC(=O)c2cccc3c2OCCO3)C1 (centres undefined),-24.9%,2.2%,i,3.8%,-4.4%,-25.3*,31.6%
CCOC(=O)C1(Cc2ccc(OC)cc2)CCN(C(=O)c2cccc(Cl)c2)CC1,u,-4.8%,u,u,3.7%,5.6,x
COc1ccc(N2CCN(CC(O)COc3ccccc3C(C)(C)C)CC2)cc1 (centres undefined),x,u,x,x,5.4%,-26.9*,u
O=C(c1ccccc1)N1Cc2[nH]cnc2C[C@H]1c1nc(-c2ccncc2)no1,-27.1%[174 µM],-14.3%[87.6 µM],i,-16.6%[172 µM],2.6%[87.6 µM],-2.4,x
Cc1cccc2c1NC(=O)C2(c1ccc(O)cc1)c1ccc(O)cc1,x,x,x,x,-7.5%,-26.0*,1.2%
COc1ccccc1C(=O)Nc1cc(-c2cccnc2)nn1-c1ccccc1,u,-9.1%,x,u,-27.1%,3.5,x
CN(C)c1ccc(C2CC(c3c(O)n(C4CCCCC4)c(=O)[nH]c3=O)=Nc3ccccc3S2)cc1 (centres undefined),x,-14.3%,x,x,3.5%,-31.9*,15.6%
Cc1cccc(CC(=O)N2CCC3(CC2)CCC(O)(CN(C)C)CC3)c1,-22.6%,70.7%,u,-26.8%,4.9%,-12.5,x
CC(C)n1cnnc1CC1CCN(C(=O)c2nn(C)c3ccccc23)C1 (centres undefined),-5.8%,20.2%,i,2.0%,3.8%,15.4,x
COCCNC(=O)c1cc(Br)cn2ccnc12,-13.5%[138 µM],21.2%[87.6 µM],i,2.9%[172 µM],5.4%[87.6 µM],-5.4,x
Clc1ccccc1-c1nc(-c2ccncc2)no1,x,192.7%[25.6 µM],x,x,-14.5%[23.9 µM],-25.4*,u

# High-throughput results deposited in PubChem BioAssay by National Center for Advancing Translational Sciences (NCATS).
